In ChEMBL document CHEMBL1961873, “Compounds: GSK PKIS; Assays: Nanosyn kinase panel” (2012):

Target: CDK3/Cyclin E (Homo sapiens) (UniProt P24864+Q00526)
Conditions: at 0.1 µM
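Further: reported percentages are mean inhibition values.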

Chain of CDK3/Cyclin E (Homo sapiens) (P24864 whole entry, looked up): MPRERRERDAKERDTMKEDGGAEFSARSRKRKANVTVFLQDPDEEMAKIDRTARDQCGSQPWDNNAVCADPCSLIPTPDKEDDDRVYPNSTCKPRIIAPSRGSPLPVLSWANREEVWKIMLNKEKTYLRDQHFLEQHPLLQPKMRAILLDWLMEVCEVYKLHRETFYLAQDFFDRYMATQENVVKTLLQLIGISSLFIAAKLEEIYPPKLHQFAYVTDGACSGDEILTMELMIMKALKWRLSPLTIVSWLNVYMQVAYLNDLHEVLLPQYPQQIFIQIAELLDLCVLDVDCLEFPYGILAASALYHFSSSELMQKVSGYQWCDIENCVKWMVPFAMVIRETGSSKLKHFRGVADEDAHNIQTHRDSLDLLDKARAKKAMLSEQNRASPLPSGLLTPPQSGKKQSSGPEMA
Chain of CDK3/Cyclin E (Homo sapiens) (Q00526 whole entry, looked up): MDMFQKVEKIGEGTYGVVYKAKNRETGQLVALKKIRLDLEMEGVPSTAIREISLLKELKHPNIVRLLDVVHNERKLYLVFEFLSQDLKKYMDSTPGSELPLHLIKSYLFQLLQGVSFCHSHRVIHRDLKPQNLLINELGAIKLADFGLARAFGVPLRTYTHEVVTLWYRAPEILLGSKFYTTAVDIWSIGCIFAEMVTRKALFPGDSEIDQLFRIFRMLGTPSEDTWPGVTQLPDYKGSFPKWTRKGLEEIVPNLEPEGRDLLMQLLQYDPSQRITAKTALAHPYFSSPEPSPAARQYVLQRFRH

| Compound | inhibition |
| --- | --- |
| CC(C)(CO)CNC(=O)c1ccc2c(c1)/C(=N/Nc1ccc(S(N)(=O)=O)cc1)C(=O)N2 | 48.5% |
| COc1ccc(-c2cc(-c3c[nH]nc3-c3ccccn3)ccn2)cc1 | 2.59% |
| CC(=O)NCc1cccc(C#Cc2cncnc2Nc2ccc(OCc3cccc(F)c3)c(Cl)c2)c1 | 1.84% |
| COc1ccc(CNC(=O)c2ccc(-c3cc(-c4nnc(C)o4)ccc3C)cc2)cc1 | 3.23% |
| O=S(=O)(CCNCc1ccc(-c2ccc3ncnc(Nc4ccc(OCc5cccc(F)c5)c(Cl)c4)c3c2)o1)c1ccccc1 | 0.01% |
| Nc1nc(-c2cccc(Cl)c2)c(-c2ccc3ncccc3n2)s1 | 2.24% |
| CS(=O)(=O)CCNCc1ccc(-c2ccc3ncnc(Nc4ccc(OCc5ccccc5)c(C(F)(F)F)c4)c3c2)o1 | 0.51% |
| CCN(CC)S(=O)(=O)c1ccc(OC)c(Nc2ncc(-c3ccccc3)o2)c1 | 1.42% |
| CS(=O)(=O)CCNCc1coc(-c2ccc3ncnc(Nc4ccc(OCc5ccccc5)cc4)c3c2)c1 | -3.62% |
| CCN1CCC(CC(=O)Nc2n[nH]c3nnc(-c4cccc(F)c4F)cc23)CC1 | 0.16% |
| CN1CCC(n2cnc(-c3ccc(F)cc3)c2-c2ccnc(Nc3ccccc3)n2)CC1 | 2.38% |
| CCNC(=O)O[C@H]1CN[C@H](C#Cc2cc3ncnc(Nc4ccc(OCc5cccc(F)c5)c(Cl)c4)c3s2)C1 | 1.08% |
| Clc1ccc(-c2nn3ncccc3c2-c2ccnc(Nc3ccccc3)n2)cc1 | 1.03% |
| Cc1cccc2c1NC(=O)/C2=N\Nc1ccc(S(N)(=O)=O)cc1 | 2.34% |
| COc1cc(/C=N/Nc2ncnc3[nH]ncc23)ccc1O | 1.56% |
| COc1cccc(-n2ncc3c(N/N=C/c4ccc(F)cc4)ncnc32)c1 | 3.62% |
| COc1cc(N2CCN(C(C)C)CC2)ccc1Nc1nc(Nc2ccc(F)cc2C(N)=O)c2cc[nH]c2n1 | -2.54% |
